Bioassay records as filed in PubChem BioAssay.
Compounds with a hit are over-represented: about 3.5% of the library has one in this group of screens.
mHTT CaM bind: disrupts binding of mutant huntingtin to calmodulin | AlphaScreen His-mHTT/GST-CaM binding, luminescence | 190,000 compounds, 3.6% hits | P42858 | inhibition, % at 15 µM
Target sequence (P42858 whole entry, looked up, change not shown): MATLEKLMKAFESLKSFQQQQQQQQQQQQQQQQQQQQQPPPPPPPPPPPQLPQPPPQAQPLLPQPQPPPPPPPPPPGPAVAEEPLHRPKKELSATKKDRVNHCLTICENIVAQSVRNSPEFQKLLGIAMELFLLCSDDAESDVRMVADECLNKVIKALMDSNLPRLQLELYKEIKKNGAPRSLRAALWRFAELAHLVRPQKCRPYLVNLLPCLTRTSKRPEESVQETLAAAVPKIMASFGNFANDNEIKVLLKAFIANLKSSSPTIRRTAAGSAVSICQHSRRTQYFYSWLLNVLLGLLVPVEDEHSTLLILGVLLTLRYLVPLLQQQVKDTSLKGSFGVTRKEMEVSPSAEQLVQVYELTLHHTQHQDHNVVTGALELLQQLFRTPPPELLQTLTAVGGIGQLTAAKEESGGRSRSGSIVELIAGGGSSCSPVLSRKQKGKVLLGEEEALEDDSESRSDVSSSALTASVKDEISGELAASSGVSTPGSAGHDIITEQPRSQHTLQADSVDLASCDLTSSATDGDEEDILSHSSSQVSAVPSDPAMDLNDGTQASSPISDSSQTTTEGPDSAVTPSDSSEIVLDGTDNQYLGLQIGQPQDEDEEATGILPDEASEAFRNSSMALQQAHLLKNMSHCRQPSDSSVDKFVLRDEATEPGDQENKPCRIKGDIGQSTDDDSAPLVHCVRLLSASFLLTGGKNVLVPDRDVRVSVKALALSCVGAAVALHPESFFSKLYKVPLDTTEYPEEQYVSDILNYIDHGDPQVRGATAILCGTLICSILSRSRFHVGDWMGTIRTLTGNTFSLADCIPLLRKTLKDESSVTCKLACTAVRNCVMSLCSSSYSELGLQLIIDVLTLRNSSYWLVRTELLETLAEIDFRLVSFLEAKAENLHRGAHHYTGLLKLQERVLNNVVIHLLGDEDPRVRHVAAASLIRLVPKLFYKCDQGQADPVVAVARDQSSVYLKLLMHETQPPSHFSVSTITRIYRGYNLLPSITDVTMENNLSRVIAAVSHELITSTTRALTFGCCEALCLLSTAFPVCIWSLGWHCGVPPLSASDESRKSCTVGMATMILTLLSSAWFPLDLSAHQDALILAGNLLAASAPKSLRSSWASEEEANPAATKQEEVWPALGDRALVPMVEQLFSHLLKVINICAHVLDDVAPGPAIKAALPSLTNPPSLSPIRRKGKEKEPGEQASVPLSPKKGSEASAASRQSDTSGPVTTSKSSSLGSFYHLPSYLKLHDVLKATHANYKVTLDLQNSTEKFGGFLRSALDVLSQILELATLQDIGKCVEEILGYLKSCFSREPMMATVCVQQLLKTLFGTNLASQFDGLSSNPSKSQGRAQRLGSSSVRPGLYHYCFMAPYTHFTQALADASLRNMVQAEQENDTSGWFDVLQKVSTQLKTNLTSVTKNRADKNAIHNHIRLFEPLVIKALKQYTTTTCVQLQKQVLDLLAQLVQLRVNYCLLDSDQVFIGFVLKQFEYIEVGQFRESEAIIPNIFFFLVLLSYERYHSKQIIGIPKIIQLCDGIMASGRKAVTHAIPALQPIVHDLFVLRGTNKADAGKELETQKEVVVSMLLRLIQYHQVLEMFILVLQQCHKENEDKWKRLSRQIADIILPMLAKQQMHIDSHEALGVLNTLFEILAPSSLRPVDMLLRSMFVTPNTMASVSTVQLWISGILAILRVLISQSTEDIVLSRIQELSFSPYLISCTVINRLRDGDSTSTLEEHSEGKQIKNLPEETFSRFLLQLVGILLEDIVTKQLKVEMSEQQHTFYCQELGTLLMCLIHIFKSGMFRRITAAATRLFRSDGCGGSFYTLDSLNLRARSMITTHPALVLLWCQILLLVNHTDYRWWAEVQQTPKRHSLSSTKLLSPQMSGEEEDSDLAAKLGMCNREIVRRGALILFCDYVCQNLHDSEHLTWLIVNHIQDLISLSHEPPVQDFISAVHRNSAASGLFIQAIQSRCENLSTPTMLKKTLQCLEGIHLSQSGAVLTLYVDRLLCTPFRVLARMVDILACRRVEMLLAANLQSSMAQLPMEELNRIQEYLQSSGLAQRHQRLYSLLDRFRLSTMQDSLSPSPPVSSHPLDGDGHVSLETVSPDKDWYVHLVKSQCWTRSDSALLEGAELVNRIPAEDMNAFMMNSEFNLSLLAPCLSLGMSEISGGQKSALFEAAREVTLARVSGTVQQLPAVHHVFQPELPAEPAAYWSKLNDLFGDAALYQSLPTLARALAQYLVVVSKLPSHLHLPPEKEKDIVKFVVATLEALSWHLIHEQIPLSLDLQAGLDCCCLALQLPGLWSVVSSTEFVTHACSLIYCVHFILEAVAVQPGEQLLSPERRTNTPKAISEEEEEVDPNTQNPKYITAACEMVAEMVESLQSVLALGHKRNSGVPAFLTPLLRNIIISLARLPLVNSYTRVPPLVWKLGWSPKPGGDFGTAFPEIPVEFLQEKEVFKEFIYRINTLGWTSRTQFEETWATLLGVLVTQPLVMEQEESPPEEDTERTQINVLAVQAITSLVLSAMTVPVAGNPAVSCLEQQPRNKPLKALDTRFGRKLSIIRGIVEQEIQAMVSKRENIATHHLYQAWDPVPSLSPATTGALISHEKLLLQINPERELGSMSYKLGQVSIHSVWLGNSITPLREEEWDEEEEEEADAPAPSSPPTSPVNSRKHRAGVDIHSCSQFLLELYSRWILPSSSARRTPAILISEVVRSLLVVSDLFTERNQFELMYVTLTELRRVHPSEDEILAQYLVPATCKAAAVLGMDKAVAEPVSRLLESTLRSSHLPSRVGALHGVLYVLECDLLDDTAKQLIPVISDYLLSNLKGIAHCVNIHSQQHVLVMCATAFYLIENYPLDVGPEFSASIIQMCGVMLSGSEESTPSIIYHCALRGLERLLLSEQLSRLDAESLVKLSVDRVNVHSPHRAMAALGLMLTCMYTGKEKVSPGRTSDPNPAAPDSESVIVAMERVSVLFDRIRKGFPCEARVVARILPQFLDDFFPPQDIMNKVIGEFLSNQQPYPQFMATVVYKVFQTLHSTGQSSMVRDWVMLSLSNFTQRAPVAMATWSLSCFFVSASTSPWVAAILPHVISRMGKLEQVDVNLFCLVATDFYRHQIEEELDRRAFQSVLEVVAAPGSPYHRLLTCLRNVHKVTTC
Pf apPOL block: Pf-apPOL DNA polymerase inhibition | Recombinant Pf-apPOL, molecular beacon fluorescence, 1.5 h | inhibition, % at 10 µM | 210,000 compounds, 0.25% hits
A number is an active result. No stated cut-off is given here; in the data, active means inhibition above about 50%; inactive means the rest.

How did Cc1ccc(OCCNC(=O)CSc2ccc(C(F)(F)F)cc2[N+](=O)[O-])cc1C do in these assays?
mHTT CaM bind: inactive; Pf apPOL block: inactive

How did CC(=O)c1ccc2[nH]c3ccccc3c2c1 do in these assays?
mHTT CaM bind: inactive; Pf apPOL block: inactive

How did Cc1ccc(C)c(-c2coc(-c3ccc(N)cc3)n2)c1 do in these assays?
mHTT CaM bind: 53.1; Pf apPOL block: inactive

Results for Cc1ccccc1-n1c(=O)n(CCC(C)C)c(=O)c2c1ncn2C(C)C ?
mHTT CaM bind: inactive; Pf apPOL block: inactive

What do the screens show for `CC(C)c1nnc(NC(=O)Nc2ccc(Cl)cc2Cl)s1`?
mHTT CaM bind: inactive; Pf apPOL block: inactive

What do the screens show for `Cc1onc(-c2ccccc2Cl)c1C(=O)Nc1cccc(-c2cn3cccnc3n2)c1`?
mHTT CaM bind: inactive; Pf apPOL block: inactive

What do the screens show for `Cc1ccc2oc(-c3ccc(NC(=O)Cc4ccccc4)c(C)c3)nc2c1`?
mHTT CaM bind: inactive; Pf apPOL block: inactive

Results for COc1ccc(-c2csc(Nc3ccc(N(C)C)cc3)n2)cc1OC ?
mHTT CaM bind: 97; Pf apPOL block: inactive

Results for O=C(O)c1ccc(NC2=CC(=NS(=O)(=O)c3ccccc3)c3ccccc3C2=O)cc1 ?
mHTT CaM bind: 62; Pf apPOL block: inactive

What do the screens show for `CSc1ccc(/C=c2\sc3ncnn3c2=O)cc1`?
mHTT CaM bind: inactive; Pf apPOL block: inactive

What do the screens show for `CC1CCN(S(=O)(=O)N2CCCC(C(=O)NC3CCCC3)C2)CC1` (stereo unspecified)?
mHTT CaM bind: inactive; Pf apPOL block: inactive

What do the screens show for `Cc1ccccc1C1=N/C(=C\c2ccc(I)o2)C(=O)O1`?
mHTT CaM bind: inactive; Pf apPOL block: inactive

Results for O=S(=O)(NCc1ccco1)c1ccc2[nH]c3c(c2c1)CCCCC3 ?
mHTT CaM bind: 87; Pf apPOL block: inactive

How did CC1CN(S(=O)(=O)c2ccc(C(=O)Nc3nnc(-c4ccno4)o3)cc2)CC(C)O1 (stereo unspecified) do in these assays?
mHTT CaM bind: inactive; Pf apPOL block: inactive

How did Cc1ccc2[nH]cc(CCN3CC(C(=O)Nc4ccc(C)c(Cl)c4)CC3=O)c2c1 (stereo unspecified) do in these assays?
mHTT CaM bind: 86; Pf apPOL block: inactive

What do the screens show for `COc1ccc(C=C2Oc3c(ccc4c3CN(Cc3ccco3)CO4)C2=O)c(OC)c1OC`?
mHTT CaM bind: 66; Pf apPOL block: inactive

How did COc1cc(/C=C2/C(=O)N(c3ccccc3)N=C2C)cc(OC)c1O do in these assays?
mHTT CaM bind: 52; Pf apPOL block: inactive

What do the screens show for `O=C(CN1CCCCC1c1nc(-c2ccc(F)cc2)no1)NC1CCCCC1` (stereo unspecified)?
mHTT CaM bind: inactive; Pf apPOL block: inactive

How did O=C1Nc2ccccc2/C1=C/c1nc2ccccc2c(=O)n1-c1ccccc1[N+](=O)[O-] do in these assays?
mHTT CaM bind: inactive; Pf apPOL block: inactive

What do the screens show for `COc1ccccc1-c1ccc(C=CC(=O)c2ccco2)o1`?
mHTT CaM bind: 58; Pf apPOL block: inactive

How did CC(NC(=O)C1CCN(c2cncnc2N2CCOCC2)CC1)c1ccccn1 (stereo unspecified) do in these assays?
mHTT CaM bind: inactive; Pf apPOL block: inactive

How did CCOC(CNC(=O)CCNS(=O)(=O)c1ccc(Cl)cc1)OCC do in these assays?
mHTT CaM bind: inactive; Pf apPOL block: inactive

Results for CCC(=O)N1CCc2c(c(COCc3ccc(Cl)cc3)nn2C)C1 ?
mHTT CaM bind: 52; Pf apPOL block: inactive

How did CNC(=O)C1CN(C(=O)c2ccc(C(F)(F)F)cc2)CC12CCCC2 (stereo unspecified) do in these assays?
mHTT CaM bind: inactive; Pf apPOL block: inactive

Results for COCCNC(=O)C1CCN(Cc2cc3ccccc3n2Cc2cccc(C)c2)CC1 ?
mHTT CaM bind: 60; Pf apPOL block: inactive

What do the screens show for `CCOc1ccccc1C=C1Oc2cc(OCC(=O)OC(C)C)ccc2C1=O`?
mHTT CaM bind: inactive; Pf apPOL block: inactive

How did COc1ccccc1C(=O)Nc1ccc2nc(N3CCN(C)CC3)cc(C)c2c1 do in these assays?
mHTT CaM bind: inactive; Pf apPOL block: inactive

Results for CCN(CC)CCCNC(=O)C1=C(C)C(=O)OC12CCCCC2 ?
mHTT CaM bind: inactive; Pf apPOL block: inactive

What do the screens show for `O=C(CN1CCN(c2ccc(F)cc2)CC1)Nc1cccnc1Cl`?
mHTT CaM bind: inactive; Pf apPOL block: inactive

What do the screens show for `COc1ccc2[nH]cc(CCN3CC(C(=O)Nc4ccc(Cl)cc4)CC3=O)c2c1` (stereo unspecified)?
mHTT CaM bind: inactive; Pf apPOL block: inactive

Results for O=[N+]([O-])c1ccc(Nc2c[nH]c3ccccc23)cc1 ?
mHTT CaM bind: 89.0; Pf apPOL block: inactive

Results for O=S(=O)(NCc1ccccc1)c1ccc2[nH]c3c(c2c1)CCCCC3 ?
mHTT CaM bind: 57; Pf apPOL block: inactive

What do the screens show for `Cc1ccccc1C(=O)Nc1cccn2nc(C(C)C)nc12`?
mHTT CaM bind: inactive; Pf apPOL block: inactive

What do the screens show for `COc1ccc(OC)c(-c2nnc3ccc(OCCNC(=O)Nc4ccc(C)cc4)nn23)c1`?
mHTT CaM bind: inactive; Pf apPOL block: inactive

What do the screens show for `Cc1cc(C)cc(C(=O)N2CCCC2c2nc(-c3cccc(C)c3)no2)c1` (stereo unspecified)?
mHTT CaM bind: inactive; Pf apPOL block: inactive

How did Cc1nc(SCC(=O)Nc2ccc(S(N)(=O)=O)cc2)c2cnn(-c3ccccc3)c2n1 do in these assays?
mHTT CaM bind: inactive; Pf apPOL block: inactive

Results for N=C1NC(=O)/C(=C/c2cc(Br)cc(Cl)c2O)S1 ?
mHTT CaM bind: inactive; Pf apPOL block: inactive

What do the screens show for `COc1ccc(CC(=O)Nc2nnc(C3CC(=O)N(c4ccc(OC)cc4)C3)o2)cc1` (stereo unspecified)?
mHTT CaM bind: inactive; Pf apPOL block: inactive

Results for COc1cccc(NC(=O)C2CC(=O)N(CCc3c[nH]c4ccc(Cl)cc34)C2)c1 (stereo unspecified) ?
mHTT CaM bind: inactive; Pf apPOL block: inactive

What do the screens show for `Cc1ccc(Cn2cc(CCC(=O)NCc3ccco3)c3ccccc32)cc1`?
mHTT CaM bind: inactive; Pf apPOL block: inactive

What do the screens show for `O=C(NCc1ccccc1)NCC(O)c1ccc(C(F)(F)F)cc1` (stereo unspecified)?
mHTT CaM bind: inactive; Pf apPOL block: inactive

How did CC1=NN(c2nc(-c3ccc(C)cc3)cs2)C(=O)/C1=C/c1ccc(N(C)C)cc1 do in these assays?
mHTT CaM bind: 56.0; Pf apPOL block: inactive

Results for C=CCn1c(=N)n(CC(=O)c2ccc(Cl)c(Cl)c2)c2ccccc21 ?
mHTT CaM bind: inactive; Pf apPOL block: inactive

Results for COc1nsc2cc([N+](=O)[O-])cc(N=P(OC)(OC)OC)c12 ?
mHTT CaM bind: inactive; Pf apPOL block: inactive

How did O=C1C=CC(=NOC2=C(ON=C3C=CC(=O)C=C3)C(=O)c3ccccc3C2=O)C=C1 do in these assays?
mHTT CaM bind: inactive; Pf apPOL block: inactive

Results for Cc1[nH]c2ccccc2c1CN1CCc2ccccc2C1 ?
mHTT CaM bind: 62; Pf apPOL block: inactive

How did CN(C)CCN(C(=O)CN1C(=O)c2ccccc2C1=O)c1nc2ccc(Cl)cc2s1 do in these assays?
mHTT CaM bind: 84; Pf apPOL block: inactive

Results for CN(C)C(=O)NC(Nc1ccc([N+](=O)[O-])cc1)C(Cl)(Cl)Cl (stereo unspecified) ?
mHTT CaM bind: inactive; Pf apPOL block: inactive

Results for O=C(/C=C/c1ccco1)Nc1c2c(nn1-c1ccc([N+](=O)[O-])cc1)CSC2 ?
mHTT CaM bind: 98; Pf apPOL block: inactive

What do the screens show for `Fc1cc(F)c(C2SCCN2C(=S)NCCc2ccccc2)c(F)c1` (stereo unspecified)?
mHTT CaM bind: 59

Results for CCN(CC)c1ccc(NC(=O)Cc2ccccc2)cc1 ?
mHTT CaM bind: inactive; Pf apPOL block: inactive
